For 67 molecules, inhibition results are on record in PubChem BioAssay AID1209 (Sanford-Burnham Center for Chemical Genomics, 2008).

By inhibition is commonly meant the change of the read-out against control, counted positive when it falls.

About 810 (0.43%) of roughly 190,000 compounds were called active. Only a selection was taken, and actives are over-represented in it overall. A number with no mark means an inactive call. Cut-off read from the data, not from the text of the source: active = inhibition above about 50%; inactive = the rest.

The target of the test is Mannose-6-phosphate isomerase (Homo sapiens) (UniProt P34949). In words: inhibitors of human PMI, primary screen, biochemical, fluorescence intensity, coupled assay (AID 1209).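 Note: plate controls were DMSO vehicle for no effect and wells lacking substrate for full effect.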 The note with it: purified PMI enzyme, at 20 µM, stronger effect = higher value.
Chain of Mannose-6-phosphate isomerase (Homo sapiens) (P34949 whole entry, looked up): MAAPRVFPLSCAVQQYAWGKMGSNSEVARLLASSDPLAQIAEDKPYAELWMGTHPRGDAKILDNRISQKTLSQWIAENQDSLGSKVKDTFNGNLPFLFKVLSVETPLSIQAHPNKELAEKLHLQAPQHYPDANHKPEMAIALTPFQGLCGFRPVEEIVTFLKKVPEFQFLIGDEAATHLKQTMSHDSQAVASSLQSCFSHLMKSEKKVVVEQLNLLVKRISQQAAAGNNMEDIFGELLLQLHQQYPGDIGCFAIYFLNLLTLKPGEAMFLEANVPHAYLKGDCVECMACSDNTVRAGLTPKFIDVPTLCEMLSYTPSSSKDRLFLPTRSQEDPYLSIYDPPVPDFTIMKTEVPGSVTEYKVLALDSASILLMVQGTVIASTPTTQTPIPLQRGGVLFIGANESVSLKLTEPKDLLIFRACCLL
Consider `O=C(COC(=O)c1cc(Cl)ccc1Cl)NCCN1C(=O)CSC1=O`, for which the inhibition was 0.7%.
With `CN(C)C=Nc1nonc1N` the figure was -5.6%.
As for `CC1=NC(C(F)(F)F)(C(F)(F)F)C2=C(CC(C)(C)CC2=O)N1Cc1ccco1`, the figure is 6%; as for `Cc1oc2cc(O)ccc2c(=O)c1-c1cnn(-c2ccccc2)c1`, -5.2%.
As for `O=C1NC(=S)S/C1=C\c1ccc(SCc2ccccc2)o1`, the figure is 80.4% (active).
On to `CCOC(=O)Cc1csc(NC(=O)NC2(C(F)(F)F)Oc3ccccc3O2)n1`, for which the inhibition is 22.4%.
As for `CC1(C)CC(=O)C(C2=NC(C)(C)Cc3ccccc32)=C(O)C1`, the figure is -4%; as for `NS(=O)(=O)c1ccc(NC(=O)C2(c3ccccc3)CCCC2)cc1`, 1.9%.
In the case of `O=C(NCc1ccccn1)c1ccc(N2CCCC2)c([N+](=O)[O-])c1`, the inhibition is -10.4%.
As for `CCOC(=O)C1CCN(CC(O)COCc2cccs2)CC1` (configuration not stated), the figure is -1.6%; as for `COc1c(Cl)cc(Cl)cc1C(=O)Nc1ccc(NC(C)=O)cc1`, 7.9%.
As for `CC1=CC(C)(C)Nc2ccc(OC(=O)CN3C(=O)c4cccc5cccc(c45)C3=O)cc21`, the figure is 53.4% (active); as for `CCc1ccc(NC(=O)c2cc(C)on2)cc1`, 6.1%.
For `Oc1ccc(-c2csc(Nc3ncccn3)n2)cc1O`, the inhibition is 58% (active).
With `Cc1ccc(NC(=O)COC(=O)c2ccc3c(c2)C(=O)N(CCc2ccccc2)C3=O)c(C)c1` the figure was 4.6%; with `O=C1Nc2ccc([N+](=O)[O-])cc2C1=Nc1cccc(CO)c1`, 56.8% (active).
As for `O=C(O)CC1S/C(=N/N=C/c2ccc(-c3ccccc3[N+](=O)[O-])o2)NC1=O` (configuration not stated), the figure is 68.4% (active).
`COc1cccc(C=Nc2cc(C)cc(C)c2)c1O`: the inhibition was -1.7%.
As for `Clc1ccc(CN2CCN(/N=C/c3cccnc3)CC2)cc1`, the figure is 85.6% (active); as for `C=C(C)CNC(=S)Nc1cccc2cnccc12`, 14.2%; as for `CC(=O)Nc1nc2c(c3c1c(=O)oc1ccccc13)CCCCC2`, -2.8%.
As for `CC(NC(=O)c1ccccc1F)c1nnc(SCC(=O)N2CCN(c3ccccc3)CC2)n1C` (configuration not stated), the figure is -2.3%; as for `CN1CCc2nc(SCC(=O)Nc3cccc(F)c3)c(C#N)c(-c3cccs3)c2C1`, 35%.
As for `CCC(C)(C(=O)NC1CCCCC1)N(Cc1ccco1)C(=O)CC1NC(=O)NC1=O` (configuration not stated), the figure is 8.4%; as for `CC(O)[C@@H](C(=O)N1CCNCC1)n1cc(CCCCN)nn1` (some centres not stated), 4%.
Turning to `O=C(Cc1ccc(Cl)cc1Cl)Nc1cccc(S(=O)(=O)Nc2ccccc2F)c1`, the inhibition was 59% (active).
With `CCOc1ccc(CNC(=O)CCCOc2cc(=O)n(C)c3ccccc23)cc1` the figure was -6.3%; with `COc1ccccc1NC(=O)c1ccc(NS(=O)(=O)c2ccc(F)c(F)c2F)cc1`, -19.3%; with `Cn1cnnc1SCc1nc(N)nc(Nc2ccccc2)n1`, 0.3%.
As for `O=C(Nc1ncccn1)c1ccc(C(F)(F)F)cc1`, the figure is 4%; as for `Cc1c(C(=O)N2CCN(c3ccccc3F)CC2)sc2ncn(CC(=O)N3CCOCC3)c(=O)c12`, -1.6%.
For the molecule `CC(C)(Cc1ccc(O)cc1)NC(=O)CC(=O)N=Nc1c(O)[nH]c2cc(Br)ccc12`, the inhibition was 51.6% (active).
Take `CCN(CC)c1ccc(C2C(C(=O)OCCOC(C)C)=C(C)NC3=C2C(=O)CCC3)cc1` (configuration not stated): the inhibition was 6.2%.
Take `Cc1nnc(N/N=C\c2ccc(-c3ccccc3[N+](=O)[O-])o2)n1N`: the inhibition is 57.8% (active).
As for `COc1ccc(-c2nc(-c3ccccc3)c(-c3cc([N+](=O)[O-])ccc3C)[nH]2)cc1O`, the figure is 22.5%; as for `O=C1c2ccccc2C(=O)N1CN(C(=O)c1ccccc1[N+](=O)[O-])c1ccc(F)cc1`, 13.9%; as for `CCOC(=O)c1cc2n(c1/N=C/N(C)C)-c1ccccc1C2=O`, 55.7% (active).
Regarding `Cc1cc(C)c2nc3s/c(=C/c4ccc5c(c4)n(C)c(=O)n5C)c(=O)n3c2c1`, the inhibition is 37.9%.
With `NC(=O)c1c(-c2cccs2)csc1N` the figure was 34.2%.
As for `O=c1cc(O)nc(SCc2ccccc2)[nH]1`, the figure is 17.4%; as for `CCc1cccc2c(C(=O)Cn3nnc(-c4ccc(OC)c(OC)c4)n3)c[nH]c12`, 13.9%; as for `CCOC(=O)Cc1csc(NC(=O)c2c(O)c3ccccc3n(C)c2=O)n1`, 7.5%.
With `CCOC(=O)c1sc(=S)n(-c2ccc(C)cc2)c1N` the figure was 30.1%; with `CCC(NC(C)C)C(O)c1ccc(O)c2[nH]c(=O)ccc12` (configuration not stated), 4.3%.
For `CCn1c(=Nc2ccc(N3CCOCC3)cc2)ccc2ccccc21`, the inhibition was 6%.
With `CC1=CC(=O)C=C(C)C1=NOc1ccccc1[N+](=O)[O-]` the figure was 25.5%.
In the case of `Cc1ccc(C(=O)Nc2ccc(SC(F)F)cc2)s1`, the inhibition is -11.4%.
For `CN1CCc2cccc3c2[C@H]1Cc1ccc(O)c(O)c1-3`, the inhibition is 79.7% (active).
Take `CCN(CC)S(=O)(=O)c1cccc(C(=O)N/N=C/c2cccc(O)c2O)c1`: the inhibition is 20%.
As for `Oc1ccc(/C=N\Nc2cc(N3CCOCC3)nc(N3CCOCC3)n2)c(O)c1`, the figure is 32.2%; as for `O=C(CCN1CCCCCC1)Nc1ccc(F)c(F)c1`, -7.5%; as for `CC(C)[C@H]1CN=C2N(CCNC(=O)CCC3CCCCC3)[C@H](Cc3ccc(O)cc3)CN21`, 65.2% (active).
As for `Cn1c(=O)c(=O)n(C)c2cc(S(=O)(=O)N3CCC(Cc4ccccc4)CC3)ccc21`, the figure is 0.3%; as for `Cc1ccc(NS(=O)(=O)c2cc(NC(=O)c3ccc4c(c3)NC(=O)CS4)ccc2C)c(C)c1`, 41.1%.
With `Cc1ccc(CNC(=O)CCCCn2c(=O)[nH]c3ccsc3c2=O)cc1` the figure was -4.3%.
Take `O=C(NNC(=O)c1sccc1-n1cccc1)c1ccc(F)cc1`: the inhibition is 0.7%.
As for `Cc1ccc(NC(=O)NC(=O)N(C(C)C)S(C)(=O)=O)nc1`, the figure is -7.9%.
Take `CCOc1ccc(NC(=O)N2CCC(c3nc4ccccc4[nH]3)CC2)cc1`: the inhibition was -14.1%.
With `COc1ccc(C(C(=O)NC2CCCC2)N(Cc2cccs2)C(=O)c2ccn[nH]2)cc1OC` (configuration not stated) the figure was 11.2%; with `CCN=c1scc(C)n1/N=C/c1ccc(O)c(O)c1O`, 82.5% (active).
As for `Nc1ncnc2nc(SCc3ccccc3)[nH]c12`, the figure is 9.5%.
With `CC1=NN(c2ccccc2)C(=O)/C1=C/C=C/C=C/N(C)C`, the inhibition was 50.1% (active).
Regarding `c1ccc2[nH]c(N3CCOCC3)nc2c1`, the inhibition is -5%.
With `O=C(CCS(=O)(=O)c1ccc(Cl)cc1)OCC(=O)N1CCCCC1` the figure was 9.3%.
For `CCCCCn1c(NC(=O)c2ccco2)c(S(=O)(=O)c2ccc(C)cc2)c2nc3ccccc3nc21`, the inhibition was 20%.
As for `N#Cc1c(NC(=O)CSc2n[nH]c(Cc3ccccc3)n2)oc(-c2ccccc2)c1-c1ccccc1`, the figure is -1.5%.
Turning to `Cc1ccc(/C=N/N(C)C2=NS(=O)(=O)c3ccccc32)o1`, the inhibition was 107% (active).
